# According to paper PMC5540273 (PLoS ONE, 2017):
# Key:
# Settings in all cases: concentration: 1 μM, replicates: in singlicate; n = 1
# LYN = tested on: LYN
# LZK = tested on: T1, LZK
# T1 construct: gene MAP3K13
# MAK = tested on: MAK
# MAP3K15 = tested on: MAP3K15
# MAP3K1 = tested on: MAP3K1
# MAP3K2 = tested on: MAP3K2
# MAP3K3 = tested on: MAP3K3
# MAP3K4 = tested on: MAP3K4
# MAP4K2 = tested on: MAP4K2
# MAP4K3 = tested on: MAP4K3
# MAP4K4 = tested on: MAP4K4
# MAP4K5 = tested on: MAP4K5
# MAPKAPK2 = tested on: MAPKAPK2
# MAPKAPK5 = tested on: MAPKAPK5
# MARK1 = tested on: MARK1
# MARK2 = tested on: MARK2
# MARK3 = tested on: MARK3
# MARK4 = tested on: MARK4
# MAST1 = tested on: MAST1
# MEK1 = tested on: T2, MEK1
# T2 construct: gene MAP2K1
# 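Note: KINOMEscan kinase panel screen.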
SMILES,%Inh (LYN),%Inh (LZK),%Inh (MAK),%Inh (MAP3K15),%Inh (MAP3K1),%Inh (MAP3K2),%Inh (MAP3K3),%Inh (MAP3K4),%Inh (MAP4K2),%Inh (MAP4K3),%Inh (MAP4K4),%Inh (MAP4K5),%Inh (MAPKAPK2),%Inh (MAPKAPK5),%Inh (MARK1),%Inh (MARK2),%Inh (MARK3),%Inh (MARK4),%Inh (MAST1),%Inh (MEK1)
Cc1cccc(-c2nc(Nc3ccncc3)c3ccccc3n2)n1 [GW855857],0%,0%,0%,0%,0%,0%,0%,16%,0%,0%,0%,0%,0%,0%,0%,0%,32%,25%,50%,0%
Cc1nnc(-c2ccc3occ(-c4ccc(S(C)=O)cc4)c3c2)[nH]1 (stereo not drawn),18%,0%,0%,10%,24%,1%,0%,2%,0%,11%,0%,0%,0%,20%,21%,22%,0%,19%,7%,8%
Cc1c(O)cccc1Nc1ccnc2ccc(C(F)(F)F)cc12.Cl [GW466413],0%,14%,0%,0%,2%,22%,47%,0%,0%,0%,0%,0%,8%,0%,0%,0%,0%,2%,0%,0%
Nc1nc(-c2nccs2)c(-c2ccnc3ccccc23)s1 [GW693542],3%,3%,46%,0%,13%,0%,0%,27%,0%,0%,4%,0%,28%,0%,0%,0%,0%,1%,0%,0%
COC(=O)c1c(-c2ccccc2)c2cc(OC)ccc2c(=O)n1Cc1ccccc1,32%,0%,33%,0%,24%,0%,11%,12%,0%,0%,0%,0%,10%,0%,19%,21%,0%,22%,20%,0%
Fc1cc(Cl)ccc1Nc1ccnc2cc(-c3ccc(CN4CCCCC4)o3)ccc12 [GW560116],0%,7%,52%,0%,0%,0%,0%,0%,0%,0%,0%,0%,0%,0%,0%,0%,0%,0%,43%,4%
O=C(Nc1ccccc1)Nc1cccc(Oc2ccc3nccn3n2)c1,0%,0%,27%,0%,0%,0%,0%,4%,0%,9%,0%,0%,0%,0%,2%,39%,0%,9%,0%,0%
Cn1ccc2ncnc(Oc3ccc(Nc4nc5ccccc5[nH]4)cc3)c21,0%,0%,5%,0%,0%,0%,0%,0%,0%,9%,0%,0%,0%,0%,0%,9%,0%,13%,0%,0%
O=C(Nc1n[nH]c2cc(-c3cccc(F)c3F)ccc12)C1CC1 [SB-733894],0%,100%,21%,0%,4%,6%,30%,0%,0%,12%,32%,0%,0%,0%,27%,25%,0%,7%,18%,1%
CCn1c(-c2cccnc2O)nc2cnccc21 [SB-736715],0%,11%,13%,0%,0%,0%,0%,0%,0%,0%,0%,0%,16%,0%,0%,15%,0%,0%,13%,0%
Fc1cc(Cl)ccc1Nc1ccnc2cc(I)ccc12 [GW551191],14%,0%,40%,0%,7%,0%,0%,0%,0%,0%,28%,0%,19%,0%,0%,0%,11%,0%,0%,0%
Cn1cncc1-c1ccc2ncnc(Nc3ccc(OCc4ccccc4)cc3)c2c1 [GW320571],2%,0%,15%,0%,18%,10%,0%,19%,0%,16%,25%,21%,21%,0%,0%,0%,0%,2%,0%,11%
COc1ccc(Nc2nccc(-c3cccc(NC(=O)c4cc5cc(F)ccc5[nH]4)c3)n2)cc1 [GSK1229782],0%,33%,36%,0%,5%,38%,0%,21%,0%,0%,22%,7%,0%,0%,9%,19%,0%,21%,20%,0%
Nc1ncnc2[nH]c(-c3ccccc3)nc12 [AH5015],7%,0%,0%,0%,16%,0%,0%,0%,0%,0%,4%,0%,12%,0%,0%,0%,0%,0%,0%,0%
COc1ccc(Nc2nccc(NCCNC(=O)Nc3ccccc3F)n2)cc1 [GSK1379901],0%,7%,19%,0%,1%,5%,0%,52%,0%,0%,0%,0%,25%,0%,0%,0%,0%,11%,0%,0%
COc1cc(Nc2nccc(N3CCC(NC(=O)Nc4cc(C)ccc4C)C3)n2)cc(OC)c1OC (stereo not drawn) [GSK1379762],6%,0%,54%,17%,16%,0%,0%,12%,0%,0%,0%,0%,10%,0%,0%,0%,8%,9%,2%,0%
O=C1NC(=O)C(N2CCc3ccccc32)=C1c1ccccc1Cl [SB-373598],17%,0%,9%,9%,23%,4%,4%,29%,21%,1%,26%,24%,33%,8%,9%,10%,0%,17%,0%,13%
COC(=O)c1c(-c2ccccc2)c2cc(C(=O)O)ccc2c(=O)n1Cc1ccccc1,16%,0%,0%,8%,0%,0%,0%,4%,0%,0%,0%,7%,3%,0%,0%,3%,0%,0%,0%,0%
COc1ccc(C2=C(Nc3cccc(C(=O)O)c3)C(=O)NC2=O)cc1 [SB-390765],21%,52%,36%,15%,18%,12%,7%,9%,32%,2%,0%,0%,0%,20%,3%,8%,0%,0%,30%,13%
COc1cc2ncn(-c3cc(OCC4CCCO4)c(C(N)=O)s3)c2cc1OC (stereo not drawn) [GSK204607],0%,0%,9%,0%,50%,0%,0%,0%,0%,70%,6%,4%,0%,0%,0%,0%,0%,0%,2%,24%
O=C(O)COc1ncnc2cc(-c3ccc4[nH]ncc4c3)sc12,0%,39%,2%,53%,22%,13%,9%,4%,1%,0%,0%,6%,0%,9%,8%,20%,0%,14%,0%,5%
